Inconclusive results are not listed. Active and inactive are the calls of the source. Unless noted, the call rests on the fitted dose curve.

Sequence of Vitamin D3 receptor (Homo sapiens) (P11473 whole entry, looked up): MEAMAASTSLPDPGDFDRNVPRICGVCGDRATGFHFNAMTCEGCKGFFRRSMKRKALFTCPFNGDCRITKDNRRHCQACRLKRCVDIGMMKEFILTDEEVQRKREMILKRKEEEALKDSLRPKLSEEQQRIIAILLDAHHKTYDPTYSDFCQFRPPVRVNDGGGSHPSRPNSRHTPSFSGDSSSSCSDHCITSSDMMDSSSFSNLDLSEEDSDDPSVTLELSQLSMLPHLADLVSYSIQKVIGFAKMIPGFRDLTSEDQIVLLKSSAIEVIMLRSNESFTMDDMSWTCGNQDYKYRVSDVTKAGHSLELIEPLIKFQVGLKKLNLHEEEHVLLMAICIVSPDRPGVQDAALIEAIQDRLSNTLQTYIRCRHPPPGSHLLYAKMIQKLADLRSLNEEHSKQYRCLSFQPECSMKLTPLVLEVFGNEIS
Sequence of Peroxisome proliferator-activated receptor gamma (Homo sapiens) (P37231 whole entry, looked up): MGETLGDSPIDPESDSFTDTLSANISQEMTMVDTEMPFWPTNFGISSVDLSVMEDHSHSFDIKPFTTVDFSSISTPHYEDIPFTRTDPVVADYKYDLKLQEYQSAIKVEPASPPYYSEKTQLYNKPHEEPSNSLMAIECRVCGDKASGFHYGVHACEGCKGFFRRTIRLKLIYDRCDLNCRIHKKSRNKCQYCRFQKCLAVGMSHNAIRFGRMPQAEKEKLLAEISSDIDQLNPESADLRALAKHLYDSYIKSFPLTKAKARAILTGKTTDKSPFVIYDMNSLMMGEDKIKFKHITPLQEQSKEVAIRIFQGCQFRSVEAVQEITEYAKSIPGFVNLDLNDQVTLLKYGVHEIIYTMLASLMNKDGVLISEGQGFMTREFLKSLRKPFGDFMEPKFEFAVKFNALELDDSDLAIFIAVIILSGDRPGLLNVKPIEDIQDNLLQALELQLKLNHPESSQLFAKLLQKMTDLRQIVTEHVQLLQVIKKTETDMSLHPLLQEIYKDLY

One assay concerns the target Peroxisome proliferator-activated receptor gamma (Homo sapiens) (UniProt P37231). Briefly: qHTS assay for small molecule agonists of peroxisome proliferator-activated receptor gamma signaling (AID 588536; active means well fitted curve in the direction sought with a large enough effect in the signal ratio, with a control signal flat, not every such curve was filed as active; the % refers to the signal ratio). The note with it: HEK293 PPARg-UAS-bla, beta-lactamase ratio, 16 h, percent of rosiglitazone response, DMSO as zero; series mostly up to 76.7 µM; activation: at the top concentration. The essentials: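 Using GeneBLAzer HEK293 cells, response was quantified by CCF4 fluorescence and normalized between basal DMSO (0%) and rosiglitazone 2 uM (100%); curves yielded half-maximal stimulation concentration and efficacy.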
(In general: Quantitative high-throughput screening tests each substance at several concentrations.)
With `CCCC(=O)c1cc(O)c(O)cc1O`, the “activation” value was -0.5% (inactive).

Regarding `CC(C)C(C)(C)C(C)(C)C(C)(C)S`, the outcome was inactive.

Turning to `Oc1ccccc1`, the outcome was inactive.

Take `Cc1cc(C(C)(C)C)c(O)c(C(C)(C)C)c1`: the outcome was inactive.

In the case of `CCCCCCCCCCCC[N+](C)(C)Cc1ccccc1`, the “activation” value was -7.47% (inactive).

On to `CC(C)(C)c1ccc(O)c(O)c1`, for which the result was inactive.

As for `Nc1cccc2c(N)cccc12`, the outcome was inactive.

Turning to `COc1cc(C=O)ccc1O`, the “activation” value was -0.717% (inactive).

For the compound `Nc1c2ccccc2nc2ccccc12`, the “activation” value is 2.61% (inactive).

With `OCc1c[nH]c2ccccc12`, the “activation” value is -1.13% (inactive).

In the case of `CC(=O)OC/C=C(C)/C=C/C=C(C)/C=C/C1=C(C)CCCC1(C)C`, the “activation” value is -4.41% (inactive).

Turning to `O=C(Oc1ccccc1)c1ccccc1O`, the outcome was inactive.

As for `CN1C(=O)c2ccccc2C1=O`, the “activation” value is -5.35% (inactive).

On to `CCCCCCCCCCCCCCCC[n+]1ccccc1`, for which the “activation” value was -8.53% (inactive).

In the case of `OCCOCCN1CCN(C(c2ccccc2)c2ccc(Cl)cc2)CC1` (configuration not stated), the “activation” value was -14.1% (inactive).

Consider `Cc1ncc(CO)c(CO)c1O`, for which the “activation” value was -7.11% (inactive).

Take `c1ccc2occc2c1`: the “activation” value is 5.99% (inactive).

With `Cc1ccc(O)cc1`, the “activation” value is -0.979% (inactive).

Take `C1=CC2C3C=CC(C3)C2C1` (configuration not stated): the “activation” value is -2.27% (inactive).

The next assay shares this target. Description: qHTS assay for small molecule antagonists of peroxisome proliferator-activated receptor gamma signaling (AID 588537; active means well fitted inhibition curve with a large enough effect in the signal ratio, with a control signal flat, not every such curve was filed as active; the % refers to the signal ratio;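 further: reporter cells co-stimulated with 50 nM rosiglitazone agonist during compound treatment; % of control where 0% means no effect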). As to conditions: HEK293 PPARg-UAS-bla, beta-lactamase ratio, antagonist mode; series mostly up to 76.8 µM; activity, negative = inhibition: at the top concentration. In short, it runs like this:
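Compounds are tested as concentration series for inhibition of rosiglitazone-driven (50 nM) reporter expression in GeneBLAzer PPAR-gamma-UAS-bla HEK293 cells. After 16 h at 37 C, CCF4 substrate is added for 2 h at room temperature and blue/green fluorescence is measured.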
`CCCC(=O)c1cc(O)c(O)cc1O`: the “activity, negative = inhibition” value was -16.7% (inactive).

Regarding `CC(C)C(C)(C)C(C)(C)C(C)(C)S`, the “activity, negative = inhibition” value is 2.11% (inactive).

On to `Cc1cc(C(C)(C)C)c(O)c(C(C)(C)C)c1`, for which the “activity, negative = inhibition” value was 10% (inactive).

With `CCCCCCCCCCCC[N+](C)(C)Cc1ccccc1`, the “activity, negative = inhibition” value is 7.05% (inactive).

For the compound `COC(=O)c1c(Cl)c(Cl)c(C(=O)OC)c(Cl)c1Cl`, the “activity, negative = inhibition” value is -5.63% (inactive).

On to `CC(C)(C)c1ccc(O)c(O)c1`, for which the “activity, negative = inhibition” value is -8.93% (inactive).

For the compound `O=C(Oc1ccccc1)c1cccc(C(=O)Oc2ccccc2)c1`, the “activity, negative = inhibition” value was 8.47% (inactive).

Take `Nc1cccc2c(N)cccc12`: the “activity, negative = inhibition” value is -5.75% (inactive).

`COc1cc(C=O)ccc1O`: the outcome was inactive.

`O=C(Oc1ccccc1)c1ccccc1O`: the “activity, negative = inhibition” value is -0.31% (inactive).

Turning to `CN1C(=O)c2ccccc2C1=O`, the “activity, negative = inhibition” value is -0.882% (inactive).

For `OCCOCCN1CCN(C(c2ccccc2)c2ccc(Cl)cc2)CC1` (configuration not stated), the “activity, negative = inhibition” value is 3.76% (inactive).

On to `Cc1ncc(CO)c(CO)c1O`, for which the “activity, negative = inhibition” value is 4.12% (inactive).

With `Cc1ccc(O)cc1`, the “activity, negative = inhibition” value was 12.5% (inactive).

Regarding `Nc1ccc(O)cc1`, the “activity, negative = inhibition” value is -8.71% (inactive).

The target of a further assay is Vitamin D3 receptor (Homo sapiens) (UniProt P11473). Description: qHTS assay for small molecule agonists of vitamin D receptor signaling (AID 588543). As to conditions: HEK293T VDR-UAS-bla, beta-lactamase ratio, 16 h; series mostly up to 76.8 µM; activation: at the top concentration. The essentials:
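GeneBLAzer VDR-UAS-bla HEK293T cells in 2% charcoal-stripped FBS medium were dosed with compound titrations for 16 h at 37 °C; CCF4 β-lactamase readout (405 nm ex, 460/530 nm em). EC50 and efficacy from Hill fits, normalized to 50 nM calcitriol (100%) and DMSO (0%).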
In the case of `CCCC(=O)c1cc(O)c(O)cc1O`, the “activation” value is 1.64% (inactive).

As for `CC(C)C(C)(C)C(C)(C)C(C)(C)S`, the outcome was inactive.

Consider `O=C(NO)c1ccccc1`, for which the “activation” value was -1.21% (inactive).

For `CCCCCCCCCCCC[N+](C)(C)Cc1ccccc1`, the “activation” value is -3.07% (inactive).

In the case of `COC(=O)c1c(Cl)c(Cl)c(C(=O)OC)c(Cl)c1Cl`, the “activation” value is 2.95% (inactive).

Regarding `CC(C)(C)c1ccc(O)c(O)c1`, the result was inactive.

Turning to `O=C(Oc1ccccc1)c1cccc(C(=O)Oc2ccccc2)c1`, the “activation” value is -5.51% (inactive).

Take `Nc1cccc2c(N)cccc12`: the outcome was inactive.

Consider `COc1cc(C=O)ccc1O`, for which the outcome was inactive.

In the case of `OCc1c[nH]c2ccccc12`, the “activation” value was -0.0307% (inactive).

In the case of `O=C(c1ccccc1)c1ccccc1`, the outcome was inactive.

Take `CC(=O)OC/C=C(C)/C=C/C=C(C)/C=C/C1=C(C)CCCC1(C)C`: the outcome was inactive.

Regarding `CCN(CC)CCOc1ccc(/C(=C(\Cl)c2ccccc2)c2ccccc2)cc1`, the “activation” value is -10% (inactive).

Turning to `CN1C(=O)c2ccccc2C1=O`, the “activation” value is -0.377% (inactive).

As for `CCCCCCCCCCCCCCCC[n+]1ccccc1`, the “activation” value was -2.13% (inactive).

On to `OCCOCCN1CCN(C(c2ccccc2)c2ccc(Cl)cc2)CC1` (configuration not stated), for which the “activation” value was -3% (inactive).

In the case of `Cc1ncc(CO)c(CO)c1O`, the “activation” value was -2.1% (inactive).

For `CCCCC(CC)COC(=O)c1ccccc1C(=O)O` (configuration not stated), the result was inactive.

Take `c1ccc2occc2c1`: the outcome was inactive.

On to `Cc1ccc(O)cc1`, for which the “activation” value was -0.237% (inactive).

For the compound `Brc1ccccc1-c1ccccc1`, the “activation” value was 3.86% (inactive).

For `C1=CC2C3C=CC(C3)C2C1` (configuration not stated), the “activation” value was 0.918% (inactive).

With `Nc1ccc(O)cc1`, the “activation” value is 1.98% (inactive).

Values taken from PubChem BioAssay (NCATS).
